IDE act – boosts human insulin-degrading enzyme activity in HEK cells | FAbeta-B cleavage, fluorescence polarization; 0% vehicle, 100% cell-free pure enzyme wells | activation, % at 5.96 µM | actives 0.073% (n = 340,000) | AID 493087;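 active means activation above the mean of all tested compounds plus 3 SD, set per screening campaign, cut at about 17% in these data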
SUMO Mot1 rescue – inhibitors of SUMOylation pathway: yeast Mot1-301 growth rescue; AID 2716; growth rescue, % at 18.8 µM; actives 1% (n = 320,000); S. cerevisiae Mot1-301 growth rescue, ATP luminescence, 38.5C; percent above DMSO median, 100 means doubled;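 active means every valid replicate shows activation above 250% relative to neutral control wells; inactive means the rest, any valid replicate at or below 250%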
IDE cell inh – inhibitors of human insulin-degrading enzyme in cells | P14735 | actives 0.41% (n = 320,000) | HEK cells, FAbetaB cleavage, fluorescence polarization | inhibition, % at 5.59 µM;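 active means percent inhibition above the average of all tested compounds plus 3 SD, set per screening campaign, cut at about 16% in these data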;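 further: IDE supplied by intact live HEK cells; FP after avidin binding of uncleaved biotin substrate so inhibition keeps polarization high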
LANA-H2A inh – blocks KSHV LANA binding to histone H2A/H2B; actives 0.6% (n = 320,000); inhibition, % (test concentration not listed); cell-free LANA-H2A/H2B peptide, fluorescence polarization; in the data active means inhibition mostly above about 10%, no sharp cut-off; inactive means mostly below about 6.7%
HDAC3 inh – human HDAC3 inhibition; O15379; recombinant HDAC3, fluorogenic peptide/trypsin coupled, fluorescence; inhibition, % at 8.3 µM; actives 0.15% (n = 320,000); AID 2718; in the data active means inhibition above about 26%, passing the limit was not always enough
Numbers stand for hits. This is a sample that favours compounds with a hit; in the whole collection about 2.1% have one here.

Screening CC(C)CCN1C(=O)c2cccc3c(N)ccc(c23)C1=O returned IDE act 54, SUMO Mot1 rescue inactive, IDE cell inh inactive, LANA-H2A inh 14 and HDAC3 inh inactive.
COc1ccc(CCN2CC(C(=O)Nc3nnc(Cc4ccccc4)s3)CC2=O)cc1OC (stereo not given) was read as IDE act inactive, SUMO Mot1 rescue inactive, IDE cell inh inactive, LANA-H2A inh 11 and HDAC3 inh inactive.
CCC(=O)c1ccc(OCC(=O)OCC(=O)N2c3ccccc3NC(=O)C2(C)C)cc1 was read as IDE act inactive, SUMO Mot1 rescue inactive, IDE cell inh inactive, LANA-H2A inh inactive and HDAC3 inh inactive.
Screening CCOC(=O)C1=CN(Cc2cccc(F)c2)S(=O)(=O)N(CC)C1CCc1ccccc1 (stereo not given) returned IDE act inactive.
CC(C)CCN(C)C1CCN(S(=O)(=O)c2cccc(C(F)(F)F)c2)CC1 was read as IDE act inactive, SUMO Mot1 rescue inactive, IDE cell inh inactive, LANA-H2A inh 25 and HDAC3 inh inactive.
Cc1ccc(CN(C(=O)c2ccco2)C(C(=O)NC2CCCC2)c2cccnc2)cc1 (stereo not given) was read as IDE act inactive, SUMO Mot1 rescue inactive, IDE cell inh inactive, LANA-H2A inh active and HDAC3 inh inactive.
`CCOc1ccc(N(CC(=O)Nc2cccc(N(C)S(C)(=O)=O)c2)S(=O)(=O)c2ccccc2)cc1` gave IDE act inactive, SUMO Mot1 rescue inactive, IDE cell inh inactive, LANA-H2A inh 24.8 and HDAC3 inh inactive.
Screening Cc1ccc(-c2nc(-c3ccccn3)sc2CC(=O)O)cc1 returned IDE act inactive, SUMO Mot1 rescue 327.9, IDE cell inh inactive and LANA-H2A inh inactive.
CCCCC(CC)COC(=O)C(C#N)=C(c1ccccc1)c1ccccc1 (stereo not given) was read as IDE act inactive, SUMO Mot1 rescue inactive, IDE cell inh inactive, LANA-H2A inh 14.9 and HDAC3 inh inactive.
`CNC(=O)c1c(NC(=O)c2ccc(S(=O)(=O)N3CC(C)OC(C)C3)cc2)sc2c1CCN(C(C)C)C2` (stereo not given) gave IDE act inactive, SUMO Mot1 rescue inactive, IDE cell inh inactive, LANA-H2A inh inactive and HDAC3 inh inactive.
For COC(=O)Nc1ccc(Oc2ccccc2)cc1 the results were IDE act inactive, SUMO Mot1 rescue 278, IDE cell inh inactive, LANA-H2A inh inactive and HDAC3 inh inactive.
Screening CC(C)[C@H](NC(=O)C1CCN(S(=O)(=O)c2ccc(F)cc2)CC1)C(=O)NCc1ccncc1 returned IDE act inactive, SUMO Mot1 rescue inactive, IDE cell inh inactive, LANA-H2A inh inactive and HDAC3 inh inactive.
`O=C(O)CC/C(=N\Nc1ccc([N+](=O)[O-])cc1)c1ccccc1` gave IDE act inactive, SUMO Mot1 rescue 367.3, IDE cell inh inactive, LANA-H2A inh inactive and HDAC3 inh inactive.
`Cc1cc(C2=CC(=O)C[C@H](c3ccc4c(c3)OCO4)C2)ccc1F` gave IDE act inactive, SUMO Mot1 rescue inactive, IDE cell inh inactive, LANA-H2A inh inactive and HDAC3 inh inactive.
Screening O=C(Oc1ccc(N(Cc2cccs2)C2=NS(=O)(=O)c3ccccc32)cc1)c1ccccc1 returned IDE act inactive, IDE cell inh inactive, LANA-H2A inh inactive and HDAC3 inh 68.6.
CCCCCCOc1ccc(/C=C/C(=O)N2CCOCC2)cc1OC was read as IDE act inactive, SUMO Mot1 rescue inactive, IDE cell inh inactive, LANA-H2A inh 11 and HDAC3 inh inactive.
`CC(C(=O)OCC(=O)Nc1ccc2c(c1)OCO2)N1C(=O)c2ccccc2C1=O` (stereo not given) gave IDE act inactive, SUMO Mot1 rescue inactive, IDE cell inh inactive, LANA-H2A inh inactive and HDAC3 inh inactive.
`CC1CCCC(NC(=O)NC(=O)COC(=O)c2ccc(O)cc2O)C1C` (stereo not given) gave IDE act inactive and IDE cell inh inactive.
Screening Cc1ccc(S(=O)(=O)N2[C@@H](c3ccc(Br)cc3)C(C(=O)O)=CC[C@H]2c2ccc(Cl)cc2)cc1 returned IDE act inactive and IDE cell inh inactive.
`Cc1ccc(S(=O)(=O)N2CCC(C(=O)NCc3ccccc3Cl)CC2)cc1` gave IDE act inactive, SUMO Mot1 rescue inactive, IDE cell inh inactive, LANA-H2A inh 93.3 and HDAC3 inh inactive.
Screening CC(=O)Nc1ccc(S(=O)(=O)NCC(=O)OCC(=O)N2CCc3ccccc32)cc1 returned IDE act inactive, SUMO Mot1 rescue inactive, IDE cell inh inactive, LANA-H2A inh 11 and HDAC3 inh inactive.

Assay outcomes as filed in PubChem.
